Whole data set: some 110,000 compounds, median “z-score” near -0.1, cut for the highest 2% near 2. This excerpt belongs to a sample that is enriched for the highest values. Activity calls are given as the source filed them.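 Rule for the calls: active = z-score in the third read window above 3 or below -3; inactive = the rest.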
These molecules were tested against Metabotropic glutamate receptor 8 (Rattus norvegicus) (UniProt P70579) (assay: mGluR8 Gi/Go-coupled signaling modulation – cell-based, rat, thallium flux, HTS, primary screen (AID 488969)). Conditions: HEK293 rat mGluR8, GIRK (G protein-gated inwardly rectifying potassium channel) thallium flux, FluoZin2; at 10 µM; stronger effect = higher value; submaximal glutamate (EC20) added with thallium.
Sequence of Metabotropic glutamate receptor 8 (Rattus norvegicus) (P70579 whole entry, looked up): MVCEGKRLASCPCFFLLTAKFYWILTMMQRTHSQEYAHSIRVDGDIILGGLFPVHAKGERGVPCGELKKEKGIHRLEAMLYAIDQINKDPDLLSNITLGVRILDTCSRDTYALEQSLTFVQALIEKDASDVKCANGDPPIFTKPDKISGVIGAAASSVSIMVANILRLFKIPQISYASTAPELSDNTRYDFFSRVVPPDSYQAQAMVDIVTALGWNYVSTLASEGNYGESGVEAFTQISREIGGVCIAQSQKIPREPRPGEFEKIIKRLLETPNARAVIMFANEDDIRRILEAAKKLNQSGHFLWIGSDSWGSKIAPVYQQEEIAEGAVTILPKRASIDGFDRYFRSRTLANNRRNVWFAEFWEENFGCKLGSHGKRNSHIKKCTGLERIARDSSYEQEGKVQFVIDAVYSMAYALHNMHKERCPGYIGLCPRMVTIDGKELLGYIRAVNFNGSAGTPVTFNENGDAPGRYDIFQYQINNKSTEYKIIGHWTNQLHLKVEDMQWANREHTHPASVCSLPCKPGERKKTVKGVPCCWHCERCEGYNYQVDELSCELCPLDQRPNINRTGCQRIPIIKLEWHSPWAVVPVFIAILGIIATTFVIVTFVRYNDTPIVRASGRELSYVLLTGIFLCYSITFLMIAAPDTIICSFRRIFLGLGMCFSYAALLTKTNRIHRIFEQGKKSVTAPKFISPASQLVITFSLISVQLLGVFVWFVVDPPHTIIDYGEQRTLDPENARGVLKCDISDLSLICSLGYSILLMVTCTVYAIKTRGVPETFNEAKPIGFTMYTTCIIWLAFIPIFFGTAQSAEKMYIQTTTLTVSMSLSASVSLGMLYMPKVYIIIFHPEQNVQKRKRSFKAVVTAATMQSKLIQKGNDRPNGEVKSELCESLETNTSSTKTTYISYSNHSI

Structure (SMILES)	z-score
CC1CCCN(C(=O)CN2CCN(C(=O)c3ccco3)CC2)C1 (stereo unspecified)	0.124
O=C(CCC(=O)c1ccc(Oc2ccccc2)cc1)Nc1ccc(Cl)cc1Cl	0.0353
CCCN(CCC)S(=O)(=O)c1ccc(C(=O)Nc2nnc(CSC)o2)cc1	0.35
S=C(Nc1ccc(Cl)cc1)c1nc2ccccc2s1	0.236
CC(C)OCC(O)CCc1n[nH]c(=S)n1-c1ccccc1 (stereo unspecified)	-0.224
COc1ccc(CN(C)CC(=O)Nc2cc(OC)c([N+](=O)[O-])cc2C)c(OC)c1	-0.503
O=C(Nc1ccccc1)N1CCOCC1	-0.206
CCCCCCc1cc2cc(C(N)=O)c(=N)oc2cc1O	-1.44
CC(C)CC(=O)NS(=O)(=O)c1ccc(N)cc1	0.0965
COC(=O)COc1ccc(S(=O)(=O)Nc2ccc3c(c2)OCO3)cc1	-0.955
CS(=O)(=O)N1N=C(c2ccc3nccnc3c2)CC1c1ccccc1 (stereo unspecified)	-0.111
CCOc1ccc2[nH]c(=O)c(C(c3nnnn3C3CCCCC3)N3CCN(CC)CC3)cc2c1 (stereo unspecified)	0.408
CN(CCC#N)C(=O)COC(=O)c1ccc(Cl)c(S(N)(=O)=O)c1	0.0421
O=C(NCC(=O)N(Cc1cccs1)C(C(=O)NC1CCCCC1)c1ccco1)c1ccco1 (stereo unspecified)	2.96
O=C(NCc1ccncc1)/C(=N/O)c1ccccc1	1.14
Cc1ccccc1C(=O)NNC(=O)Cc1ccccc1	-0.146
O=C(CN1CCCC1)NC12CC3CC(CC(C3)C1)C2	-0.0651
COc1cc(/C=C2\SC(=S)NC2=O)ccc1OS(=O)(=O)c1ccccc1	15.1 (active)
O=C(NC(Nc1nc2ccc([N+](=O)[O-])cc2s1)(C(F)(F)F)C(F)(F)F)c1ccccc1Cl	9.65 (active)
O=C(CN1CCN(C(=S)NC2CCCC2)CC1)Nc1ccc(Oc2ccccc2)cc1	-0.13
COC(=O)C1=NN(C(=O)c2ccc(Cl)cc2)C(O)(c2ccccc2)C1 (stereo unspecified)	11.5 (active)
CN(C)CCSc1nc(-c2ccccc2)nc2c1COC(C)(C)C2	-0.143
O=C(CSc1nc(CCC2CCCC2)nc2ccccc12)NCc1ccc2c(c1)OCO2	8.15 (active)

Structure (SMILES)	z-score
CCN(CC)C(=O)c1ccc(C)c(Br)c1	-0.37
O=C(COc1ccccc1)Nc1nc(-c2cccs2)cs1	2.15
O=C(O)C1CC(=O)n2c(nc3ccccc32)S1 (stereo unspecified)	0.555
CCN(C(=O)c1ccco1)c1nc(CC(=O)Nc2ccc(Cl)cc2)cs1	-0.635
Cc1c(Cl)cccc1NC(=S)NNc1ncc(C(F)(F)F)cc1Cl	0.506
CC1Cc2ccccc2N1C(=O)COC(=O)Cn1cnc2ccccc2c1=O (stereo unspecified)	-0.55
O=C(Nc1nnc(-c2ccc3c(c2)CCCC3)o1)c1ccccc1Cl	5.26 (active)
CCOc1cc(C)c(Cl)cc1S(=O)(=O)NCc1ccc2c(c1)OCO2	-0.837
Cc1ccc2nc(SCC(=O)Nc3ccc4c(c3)OCCO4)[nH]c2c1	-0.404
Clc1ccc2[nH]c3c(NCC4CCCO4)ncnc3c2c1 (stereo unspecified)	-3.05 (active)
COCC(C)NC(=O)c1ccccc1OC(C)=O (stereo unspecified)	-0.44
Cn1ccnc1C(O)(c1nnc(-c2ccccc2)o1)C(F)(F)F (stereo unspecified)	-1.19
CC(=C/C(=O)O)/C=C/c1ccc([N+](=O)[O-])cc1	-0.0461
Cc1ccc(NC(=O)c2ccc(C(C)(C)C)cc2)cc1[N+](=O)[O-]	2.5
Cc1cc(C(=O)NNC(=S)NCC(C)C)cs1	0.377
CC(C)Oc1ccc(C(=O)NC2(C(F)(F)F)N=C3SCCN3C2=O)cc1 (stereo unspecified)	0.873
CCCC(=O)NCc1ccc2c(c1)cc(C)n2C	-0.371
COc1ccc(N2C(=O)CC(N3CCN(c4ccc(C(=O)c5cccnc5)cc4)CC3)C2=O)cc1 (stereo unspecified)	-0.186
CC(Nc1nc(N2CCCCC2)nc2ccccc12)c1ccccc1 (stereo unspecified)	-2.21
Cc1ccc(S(=O)(=O)Nc2ccccc2-c2ccccc2NS(=O)(=O)c2ccc(C)cc2)cc1	-0.159
O=S1(=O)C=C(SCc2ccccc2)Nc2ccccc21	-0.11
CNC(=S)N/N=C1\C(=O)c2cccc3cccc1c23	14.1 (active)
O=C(NCC1CCCO1)C1CC1(c1ccccc1)c1ccccc1 (stereo unspecified)	1.76

Structure (SMILES)	z-score
CCOC(=O)c1[nH]c(C)c(C(=O)NC2CCCC2)c1C	-0.06
O=S(=O)(c1ccc2ccccc2c1)N1CCC(c2nc(-c3ccncc3)no2)CC1	0.107
COc1ccc(/C=N/NC(=S)Nc2ccccc2)cc1COc1ccccc1F	-0.0868
Cc1ccc2c(c1)C(c1ccc(F)cc1)N(C(=O)C1CC1)CC(=O)N2 (stereo unspecified)	2.06
O=c1c2cc(Cl)ccc2[nH]c(=S)n1Cc1ccccn1	1.21
CCOc1cc(CNCCc2ccc(S(N)(=O)=O)cc2)ccc1OCC(=O)NC1CCCCC1	0.417
Fc1ccc(CNC(=S)Nc2ccc(Cl)cc2)cc1	0.385
Cc1ccc(Cn2c(=N)n(CC(O)COc3ccccc3)c3ccccc32)cc1 (stereo unspecified)	2.98
O=C(Nc1ccc(Cl)cc1)C1CCC(=O)N1Cc1ccccc1Cl (stereo unspecified)	0.406
O=C(NC1CCCCCC1)C1c2ccccc2C(=O)N1CCCN1CCOCC1 (stereo unspecified)	-0.316
CCCn1nnc(NC(=O)c2ccc(Cl)cc2Cl)n1	-0.0896
CCCCOc1ccc(C(C)NC(=O)CCS(=O)(=O)Cc2ccccc2Cl)cc1 (stereo unspecified)	0.131
O=C(CCl)N1c2ccccc2OCC1c1ccccc1 (stereo unspecified)	-0.994
CCn1c(SCc2ccc(Cl)cc2)nc2nc3c(cc2c1=O)CCCC3	0.193
C=CCNC(=S)NNC(=O)c1ccccc1	-0.00102
COC(=O)c1ccc(CSc2nnc(Nc3cccc(OC)c3)s2)o1	0.67
Cc1cc(C)n(-c2cc(N3CCN(S(=O)(=O)c4ccc5ccccc5c4)CC3)ccc2[N+](=O)[O-])n1	-0.296
Cc1cc(C)n2nc(C(=O)OCC(=O)c3cc(C)n(C)c3C)nc2n1	-0.164
Cc1ccc(NC(=O)c2sc3nc4c(c(-c5ccco5)c3c2N)CCC4)cc1	-0.382
Cc1nc(N)nc(OCC(F)(F)C(F)F)c1Br	-0.145
CC1CCN(c2nc3c(c(=O)[nH]c(=O)n3C)n2CCSc2nc3ccccc3o2)CC1	0.0449
CCn1ncc(Cl)c1C(=O)Nc1cc(Cl)ccc1Cl	0.0474
COc1ccc(-n2c(=O)[nH]cc(C(=O)Nc3ccc(NC(C)=O)cc3)c2=O)cc1	9.34 (active)

Structure (SMILES)	z-score
O=S(=O)(c1ccc(Nc2ccc3c(c2)OCO3)nc1)N1CCOCC1	2.28
CCN1CCN(c2cc(C)c3cc(NC(=O)c4ccncc4)ccc3n2)CC1	1.22
CC(=O)Nc1ccc(SCC(=O)Nc2ccccc2-c2ccccc2)cc1	-0.153
COc1cc2c(cc1NCc1ccccn1)oc1ccccc12	-0.0883
O=[N+]([O-])c1cccc(-c2nnc(-c3ccc4c(c3)OCO4)o2)c1	-0.286
O=C(NCC(=O)N(CC1CCCO1)C(C(=O)NC1CCCCC1)c1ccc(F)cc1)c1ccco1 (stereo unspecified)	0.579
C#CC1(O)CC(C)N(C)C(C)C1 (stereo unspecified)	-0.0403
CC(C)Cn1c(=O)c(C(=O)N/N=C/c2cccc(F)c2)c(O)c2ccccc21	0.163
COc1cc(-c2cc3nc(C)c(C)c(=O)n3[nH]2)cc(OC)c1OC	2.19
O=C(Nc1ccccc1C(=O)N/N=C/c1ccco1)c1ccccc1	3.37 (active)
Cc1sc2ncnc(NCCc3ccc(S(N)(=O)=O)cc3)c2c1C	0.0936
CCOCC(=O)Nc1c(C(=O)OCC)oc2ccccc12	-0.215
Cc1ccc(CCNC(=O)C2CCCN(S(=O)(=O)c3c(C)noc3/C=C/N(C)C)C2)cc1 (stereo unspecified)	-0.519
O=S(=O)(NCc1cccnc1)c1cccc2cccnc12	-0.0796
CCc1cc(C(=O)OC)c(NC(=O)CCC(=O)O)s1	-0.105
O=C(Nc1nnc(-c2ccccc2)o1)c1cc(Cl)sc1Cl	11.3 (active)
O=C(CSc1ncn[nH]1)Nc1ccc([N+](=O)[O-])cc1Br	-0.12
O=C(COC(=O)c1ccc([N+](=O)[O-])s1)Nc1ccccc1	-0.0827
CC(C)CCNC(=S)Nc1ccc([N+](=O)[O-])cc1	1.2
CC(C)Cn1cnc2c(c(-c3ccccc3)c(-c3ccccc3)n2Cc2ccco2)c1=N	3.58 (active)
COC(=O)Cc1csc(Nc2ccccc2Cl)n1	0.0565
CN(Cc1ccccc1)C(=S)NC(=O)C1CCCCC1	1.47
CCc1ccc(NC(=O)CCn2c(=O)oc3ccccc32)cc1	0.0251

Structure (SMILES)	z-score
Cc1nn(C)cc1CNC(=O)Nc1cccc(Cl)c1	0.0377
Cc1ccccc1NC(=O)COC(=O)CNC(=O)c1sc2ccccc2c1Cl	-1.08
Cn1ncc2cc(NC(=S)NC(=O)c3ccccc3)ccc21	2.21
O=C(c1ccccc1F)N1CCN=C1SCc1cccnc1	0.643
O=S1(=O)CC(NCc2ccccc2)C(Nc2ccccc2)C1 (stereo unspecified)	2.43
CN(C)CCNc1nc2c(c(=O)[nH]c(=O)n2C)n1CCCc1ccccc1	3.35 (active)
COc1ccc(/C=C/C(=O)NC(=S)NNC(=O)c2ccco2)cc1	0.921
CC(=C/c1ccc(C(C)C)cc1)/C=N/NC(=O)c1ccncc1	2.21
O=C(CCn1cccc1)NCc1ccc2c(c1)OCO2	-0.423
COc1ccc(C(C(=O)NC2CCCCC2)N(CC2CCCO2)C(=O)C2COc3ccccc3O2)cc1OC (stereo unspecified)	-0.167
COc1ccc(/C(C)=N/NC(=O)c2ccc(CSc3cccc4cccnc34)cc2)cc1OC	-0.51
CCOC(=O)Cc1csc(NC(=O)c2ccc(Br)s2)n1	1.08
Cc1ccc(NC(=S)N/C(=N/S(=O)(=O)c2ccccc2)c2ccccc2)cc1	1.36
Cc1ccc2c(Cl)cc(Cl)c(OCC(=O)Nc3ccc(C)c(S(=O)(=O)N(C)C)c3)c2n1	2.31
CCCn1nc([N+](=O)[O-])c(C(C#N)c2nc3ccccc3s2)c(Cl)c1=O (stereo unspecified)	-2.49
C=C(C)CN=C1SC(C(=O)Nc2sc3c(c2C(=O)OC)CCC3)C(N)=C1C(N)=O (stereo unspecified)	0.236
COc1ccc(NC(=O)NC23CC4CC(CC(C4)C2)C3)cc1OC	-0.136
Clc1ccc(-c2nnc(NC3=NCCCCC3)o2)cc1	0.0658
Cc1nc2ncnn2c(C)c1CCC(=O)Nc1csc(N)n1	-0.0552
